# ssDAF-12 act: S. stercoralis DAF-12 nuclear receptor activators, primary screen, cell-based, luminescence, HEK293, GRIP1 co-expression, lit1-tk-luc | hit rate 1% among 370,000 | HEK293 ssDAF-12/GRIP1 lit1-tk-luc reporter; % of 3 µM dafachronic acid response | activation, % at 6.8 µM | Nuclear hormone receptor DAF-12 (Strongyloides stercoralis) | AID 652126, 2013;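 active = activation above the mean over all tested compounds plus 3 SD, cut at about 0.9% in these data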;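 also: 0% = DMSO-only wells and 100% = 3 µM delta7-dafachronic acid wells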
# hcDAF-12 act: H. contortus DAF-12 nuclear receptor activators, primary screen, cell-based, luminescence, HEK293, lit1-tk-luc reporter | activation, % at 6.8 µM | hit rate 1.4% among 370,000 | HEK293 hcDAF-12 lit1-tk-luc reporter; 0% DMSO, 100% Δ7-dafachronic acid;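 active = activation above the mean of all tested compounds plus 3 SD, cut at about 5.5% in these data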;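 also: 100% = response to 3 µM Δ7-dafachronic acid high control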
# hgDAF12 agonist: H. glycines DAF-12 receptor agonists, primary screen, cell-based, luminescence, HEK293, GAL4 fusion, UAS-luciferase; activation, % at 6.8 µM; hit rate 1.8% among 370,000; HEK293 GAL4-hgDAF12 UAS-luciferase reporter, agonist luminescence; normalized to butyrate control; Nuclear hormone receptor DAF-12 (Heterodera glycines), GAL4 fusion; AID 687014, 2013;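 active = activation above a cutoff set at the mean of all screened compounds plus 3 SD, cut at about 10% in these data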;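 also: 0% = DMSO wells and 100% = sodium butyrate wells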
# DAX1 inh-1: DAX1 (NR0B1) inhibitors, primary screen, cell-based, HEK293, Gal4-DAX1, luciferase luminescence; AID 504766, 2011; Nuclear receptor subfamily 0 group B member 1 (Homo sapiens), P51843; inhibition, % at 6.75 µM; HEK293 Gal4-DAX1 luciferase reporter; hit rate 0.99% among 340,000;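 active = inhibition above the mean over all tested compounds plus 3 SD, cut at about 4.2% in these data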;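 also: 0% = DAX1-transfected cells with DMSO and 100% = empty-vector control cells with DMSO; inhibition shows as a rise in luminescence from relieved DAX1 repression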
# DAX1 inh-2: DAX1 (NR0B1) inhibitors on StAR promoter, primary screen, cell-based, luminescence, SF-1 (NR5A1), full-length DAX-1 | HEK293T StAR-luciferase reporter, SF-1/DAX-1 repression relief | AID 652010, 2013 | hit rate 1.1% among 370,000 | inhibition, % at 6.8 µM;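 active = inhibition above the mean over all tested compounds plus 3 SD, cut at about 3.6% in these data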;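 also: 0% = DAX-1 cells with DMSO and 100% = cells lacking DAX-1 with DMSO; higher inhibition means more luminescence from relief of DAX-1 repression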
# hgDAF12 ag: H. glycines DAF-12 receptor agonists, confirmation, cell-based, luminescence, HEK293, GAL4-LBD fusion; shares compounds with hgDAF12 agonist; HEK293 GAL4-hgDAF12 luciferase reporter, agonist mode; percent of butyrate response; activation, % at 6.8 µM; hit rate 80% among 3,300;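 active = mean activation over triplicate wells above the hit cutoff derived from the earlier primary screen, cut at about 11% in these data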;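 also: 0% = DMSO low control and 100% = 2 mM sodium butyrate high control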
# LXRb DAF12 ctr: LXR agonists, Gal4 luciferase reporter, confirmation, counter-screen for hgDAF-12 agonist project, cell-based, luminescence, HEK293, H. glycines campaign; shares compounds with hgDAF12 agonist; 24 h; activation, % at 6.8 µM; 3,300 tested, under 10 active; AID 743051, 2013;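 active = mean activation of the triplicate above a set limit carried over from the primary screen, none filed active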
# Target sequence (P55055 whole entry, looked up, the tested form may be a part): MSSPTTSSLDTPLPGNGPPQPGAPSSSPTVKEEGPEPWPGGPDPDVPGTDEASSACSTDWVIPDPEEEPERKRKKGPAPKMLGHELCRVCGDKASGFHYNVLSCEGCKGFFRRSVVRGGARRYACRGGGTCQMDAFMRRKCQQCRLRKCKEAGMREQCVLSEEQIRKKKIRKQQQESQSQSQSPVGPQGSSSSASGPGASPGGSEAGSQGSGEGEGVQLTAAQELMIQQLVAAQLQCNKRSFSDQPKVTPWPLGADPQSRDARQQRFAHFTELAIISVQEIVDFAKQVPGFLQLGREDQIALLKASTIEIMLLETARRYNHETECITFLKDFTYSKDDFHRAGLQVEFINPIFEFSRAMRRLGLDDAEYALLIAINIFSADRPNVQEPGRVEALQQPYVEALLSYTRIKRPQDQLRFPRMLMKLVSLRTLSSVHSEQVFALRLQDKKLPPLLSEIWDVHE
# Active calls of the source: *; / = not tested or not shown. Hits are enriched below; roughly 4.1% of the tested compounds scored in any of these assays.
SMILES,ssDAF-12 act,hcDAF-12 act,hgDAF12 agonist,DAX1 inh-1,DAX1 inh-2,hgDAF12 ag,LXRb DAF12 ctr
Cc1cccc(NC(=O)NCc2ccc3[nH]c(C)cc3c2)c1,-1,5,5,1,1,/,/
CN(C)c1ccc(C=Cc2ccnc3ccccc23)cc1N,-1,2,17*,/,1,10,0
O=C(CCC(=O)N1CCOc2ccccc21)NC1CCCCCC1,-1,1,3,-1,2,/,/
Cc1cc(NCCCn2ccnc2)n2nc(-c3ccc(Cl)cc3)cc2n1,-1,3,3,0,0,/,/
O=C(NCCN1CCOCC1)c1cc(-c2ccccc2)on1,0,2,24*,2,0,23*,0
CN1CCS/C1=C/C=C1\SC(=S)N(CC(=O)O)C1=O,0,2,2,0,0,/,/
CC(C)(C)C(=O)Nc1nc2ccc(S(C)(=O)=O)cc2s1,-1,3,14*,3,0,13*,0
CCCCNc1ncnc2c1cnn2-c1ccccc1,0,3,20*,-1,0,17*,1
Cc1ccc(C(=O)c2coc3ccc(O)c(Cl)c23)cc1,0,4,17*,6.5*,3,13*,0
CCOc1cc(/C=N/NC(=O)Nc2ccccc2)ccc1O,3.8*,6.1*,13*,0,1,11*,0
CC(C)Oc1ccc(S(=O)(=O)N2CCOCC2)cc1NC(=O)CCCSc1ccccc1,-1,-1,6,-2,1,/,/
O=C(Nc1ccc(NC(=S)NC(=O)c2ccco2)cc1)c1ccccc1,-1,-3,1,-2,0,/,/
Cn1c(SCC(=O)Nc2ccccc2)nnc1-c1ccc2nonc2c1,-1,1,1,2,-1,/,/
O=C(c1cc(-c2ccccc2)on1)N1CCCCCC1,0,4,13*,1,2,15*,1
O=C(Nc1ccc(C(O)(C(F)(F)F)C(F)(F)F)cc1)c1ccc(Cl)cc1,-2,-1,14*,/,/,4,0
COc1ccc(NC(=O)Nc2ccc(C)cc2OC(F)F)cc1OC,-1,0,-3,0,-1,/,/
N#Cc1c(NC(=O)c2ccccc2)sc2c1CCC2,1,5.7*,16*,-1,0,23*,1
COC(=O)C1CN(C2CCCC2)CCS(=O)(=O)N1Cc1ccc(C(F)(F)F)cc1 (centres undefined),-2,-1,-2,/,-2,/,/
CCCCN1CCc2c([nH]c3ccc(C)cc23)C1=O,1,4,15*,2,3.9*,9,0
COCCCn1cnc2oc3nc4ccccc4nc3c2c1=O,0,6,15*,1,3,19*,1
COC(=O)C1CN(Cc2cn(Cc3ccc(F)cc3)nn2)CCS(=O)(=O)N1Cc1ccc(OC)cc1 (centres undefined),-2,-4,2,/,0,/,/
CC(=O)N1CCc2cc(N=NC3=C(O)CCCC3=O)ccc21,-1,4,15*,4,2,16*,0
Cc1nc2cc(NC(=O)Nc3ccc(Br)cc3)ccc2o1,-1,2,13*,1,1,10,1
CNc1nc(-c2ccc3c(c2)CCN3C(=O)c2ccccc2F)c(C)s1,-1,-1,1,-2,-1,/,/
Cc1ccc(-c2nnc(SCc3ccccc3F)o2)cc1,1,5.7*,16*,3,4,15*,1
SMILES,ssDAF-12 act,hcDAF-12 act,hgDAF12 agonist,DAX1 inh-1,DAX1 inh-2,hgDAF12 ag,LXRb DAF12 ctr
COc1cccc(/C=N/NC(=O)CNC(=O)COc2ccccc2)c1O,-1,-1,-4,-1,-1,/,/
Cc1csc(SCc2nnc(-c3ccc(Cl)cc3)o2)n1,0,2,9,3,2,/,/
Cc1ccc(NS(=O)(=O)c2ccc(C(=O)N3CCCC(C(F)(F)F)C3)cc2)cc1 (centres undefined),-2,-1,-4,-1,-3,/,/
CC(=O)n1cc(/C=N/NC(N)=S)c2ccccc21,-2,0,-2,2,0,/,/
COc1cccc(NC(=O)CSc2nc3c(oc4ccccc43)c(=O)[nH]2)c1,-2,-2,2,1,1,/,/
O=C(CSc1nnc(NC(=O)c2ccccc2Cl)s1)Nc1ccc2c(c1)oc1ccccc12,0,4,14*,/,2,11*,0
CC1(c2ccccc2Cl)NC(=O)N(CC(=O)N2c3ccccc3NC(=O)C2(C)C)C1=O (centres undefined),-1,-1,1,1,0,/,/
COc1ccc(NC(=O)c2cc3ccccc3cc2O)cc1,0,3,15*,2,1,16*,0
CC(C)N(C(=O)CS(=O)(=O)c1ccc(Cl)c(Cl)c1)C(C)C,-1,-1,-1,0,0,/,/
N/C(=N\OC(=O)c1ccncc1)c1cccc([N+](=O)[O-])c1,-1,1,2,0,0,/,/
Nc1ccc2c(c1)Cc1cc(N)c(Cl)cc1-2,0,4,15*,3,2,12*,0
CC(C)(C)OC(=O)C[C@@H]1C/C=C\C[C@@H](CC(=O)N[C@@H](CO)Cc2ccccc2)C(=O)N2CCC[C@@H]2COC1=O,-1,-1,-1,2,0,/,/
CN(C)S(=O)(=O)c1ccc2nc(NC(=O)c3cccs3)sc2c1,1,5.6*,15*,4,3.8*,19*,1
Cc1cc(C(=O)CN2C(=O)c3cccc(N)c3C2=O)c(C)n1Cc1cccs1,1.0*,6.0*,15*,2,4.1*,15*,1
O=C(NCCc1ccccc1)c1ccc(-c2cccnc2)c2ccoc12,1,1,14*,/,4.3*,11*,0
O=C(COc1coc(CN2CCCc3ccccc32)cc1=O)Nc1ccc([N+](=O)[O-])cc1,0,4,3,2,-3,/,/
COc1ccc(C(=O)O/N=C(\N)c2ccccc2)cc1OC,0,5,17*,5.9*,2,12*,1
